High-throughput results (PubChem BioAssay)
The list is not random: actives were taken first. Their share in the collection is about 1.9%.
PrP 5UTR inh – inhibition of PrP 5' UTR reporter expression | cell-based PrP 5' UTR mRNA reporter, plate reader | inhibition, % (test concentration not listed) | 340,000 tested, 0.35% active | AID 488862; in the data active = inhibition above about 52%
SSB-PriA inh – blocks PriA binding to SSB C-terminal tail | AlphaScreen SSBct-PriA binding, biotinylated peptide | inhibition, % at 33 µM | 430,000 tested, 0.6% active | AID 1272365; in the data active = inhibition mostly above about 37%, no sharp cut-off; inactive = mostly below about 20%
BJeLR lethal – BJeLR cell viability loss; BJeLR (HRASV12) viability, CellTiter-Glo ATP luminescence, 48 h; inhibition, % (no concentration beside the values); 300,000 tested, 0.17% active; in the data active = inhibition above about 50%; inconclusive = no clear call, values can overlap the other calls
PfHsp40 yeast – rescue of PfHsp40-mediated yeast toxicity. 340,000 tested, 0.68% active. S. cerevisiae expressing PfHsp40, growth rescue, ATP luminescence. growth rescue, % at 12.5 µM; in the data active = growth rescue above about 28%, passing the limit was not always enough; inconclusive = no clear call, values can overlap the other calls;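 note: yeast W303a lacking pdr1 and pdr3 grown in galactose medium; growth measured after three days at 30 °C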
RecA intein inh – blocks M. tuberculosis RecA intein splicing | 290,000 tested, 0.75% active | cell-free RecA intein splicing, fluorescence | P9WHJ3 | inhibition, % (concentration not given with the values); in the data active = inhibition above about 30%; inconclusive = no clear call, values can overlap the other calls
Target sequence (P9WHJ3 whole entry, looked up): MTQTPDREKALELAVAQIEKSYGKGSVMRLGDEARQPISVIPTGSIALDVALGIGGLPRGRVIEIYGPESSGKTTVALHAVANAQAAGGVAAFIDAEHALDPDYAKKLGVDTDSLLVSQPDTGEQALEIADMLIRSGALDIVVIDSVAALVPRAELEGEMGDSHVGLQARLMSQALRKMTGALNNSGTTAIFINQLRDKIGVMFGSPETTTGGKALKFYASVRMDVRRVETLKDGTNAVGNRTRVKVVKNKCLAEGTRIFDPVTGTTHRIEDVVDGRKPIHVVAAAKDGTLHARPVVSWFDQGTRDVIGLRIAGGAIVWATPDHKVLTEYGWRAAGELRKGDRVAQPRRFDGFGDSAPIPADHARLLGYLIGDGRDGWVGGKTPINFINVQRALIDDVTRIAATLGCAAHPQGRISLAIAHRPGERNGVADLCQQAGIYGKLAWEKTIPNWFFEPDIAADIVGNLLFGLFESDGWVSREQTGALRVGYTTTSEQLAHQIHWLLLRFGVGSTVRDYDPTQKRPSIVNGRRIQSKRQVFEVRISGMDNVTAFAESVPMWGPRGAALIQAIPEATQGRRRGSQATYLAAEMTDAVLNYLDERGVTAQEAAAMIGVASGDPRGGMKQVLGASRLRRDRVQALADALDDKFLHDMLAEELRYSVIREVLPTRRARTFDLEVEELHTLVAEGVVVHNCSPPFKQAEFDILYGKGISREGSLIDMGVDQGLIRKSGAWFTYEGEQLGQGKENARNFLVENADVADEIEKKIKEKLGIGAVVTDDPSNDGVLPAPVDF
PrPC TRFRET – cell surface PrPC inhibition, primary TR-FRET screen | TR-FRET read-out | AID 720596 | 370,000 tested, 0.43% active | P04156 | inhibition, % at 13.8 µM; in the data active = inhibition above about 24%
Numbers stand for hits; – = inactive; ? = inconclusive; · = not tested or not shown; ! = not active in a repeat.

SMILES	PrP 5UTR inh	SSB-PriA inh	BJeLR lethal	PfHsp40 yeast	RecA intein inh	PrPC TRFRET
Cc1ccccc1C(=O)N1CCC(C(=O)N2CCN(c3ncccn3)CC2)CC1	–	–	·	–	·	–
Brc1ccc(CSc2nnc(Cc3c[nH]c4ccccc34)o2)cc1	–	–	–	36.9	–	–
O=c1oc2cc(OCC(O)Cn3cnc4ccccc43)ccc2c2c1CCC2 (stereo not drawn)	·	–	·	·	·	·
N#CNC(=Nc1ccccc1)SCc1ccc(C(=O)O)cc1	–	–	–	–	–	–
COc1ccc2c(c1)OC[C@H]1[C@H]2N2C(=O)c3cc(OC)ccc3NC(=O)[C@@]2(C)[C@H]1c1ccccc1	–	–	·	116.5	·	–
Cc1ccc(S(=O)(=O)N2CCCCC2C(=O)Nc2nc(-c3ccccn3)cs2)cc1 (stereo not drawn)	·	65	·	·	·	·
CCN(CC)C(=O)CSc1nnc2nnc3cc(Cl)ccc3n12	–	–	–	–	42	–
Cc1nc2c(sc3ccccc32)c(=O)n1CC(=O)Nc1ccccc1C(F)(F)F	·	–	·	·	·	·
C=CCN(CC=C)S(=O)(=O)c1ccc(C(=O)NNC(=O)c2cc3cc([N+](=O)[O-])ccc3s2)cc1	·	–	·	·	·	·
Cc1cc(C)cc(NC(=O)CSc2nc3[nH]c(=O)cc(O)c3s2)c1	–	–	–	38	–	–
Cc1cccc(N2CCN(C(=S)Nc3ccc4nc(N5CCN(C)CC5)cc(C)c4c3)CC2)c1C	–	–	71	–	–	–
COc1ccc(OC)c(NC(C)=CC(=O)c2ccc(C)o2)c1	·	–	·	·	·	·
COc1ccc2[nH]c(=O)c(CN(C3CCCCC3)C(c3nnnn3Cc3ccco3)C(C)C)cc2c1 (stereo not drawn)	–	–	–	–	33	·
Cc1cc(Br)cc2c1NC(=O)C2(c1c(C)n(C)n(-c2ccccc2)c1=O)c1c(C)n(C)n(-c2ccccc2)c1=O	–	–	–	–	–	–
Cc1ccc(C(C[N+](=O)[O-])c2c(N)n(C)c(=O)n(C)c2=O)cc1 (stereo not drawn)	–	–	–	364	–	–
O=C(CC(c1ccccc1)c1ccccc1O)NCc1ccccc1 (stereo not drawn)	–	–	–	–	–	–
Cc1ccccc1OCC(=O)Nc1ccc2c(c1)N(CCC(C)C)C(=O)C(C)(C)CO2	·	–	·	·	·	·
Cc1cc(N2CCN(C)CC2)nc2ccc(NC(=S)N3CCCCC3)cc12	–	–	–	–	–	–
CCN1c2ccccc2NC2C1C(C(C)=O)C(=O)N2c1ccc(Cl)cc1 (stereo not drawn)	–	–	–	–	–	–
Cc1ccc(NC(=O)C2C3CCCCC32)cc1[N+](=O)[O-] (stereo not drawn)	–	41	–	–	–	–
CN(C)CCN(C(=O)c1ccc2ccccc2c1)c1nc2ccc(Br)cc2s1	–	–	–	–	–	–
COC(=O)CSc1ccc2nnc(-c3ccccn3)n2n1	·	77.1	·	·	·	·
CCN1C(=O)[C@H]2[C@@H](c3ccc(C)cc3)N3C(=O)N(c4ccccc4)C(=O)[C@@]3(CC)[C@H]2C1=O	–	–	–	35	–	–
O=C(Cn1cc2c(n1)CCCCC2)N1CCCCC1	–	–	–	–	–	–
O=C(CCN1C(=O)/C(=C/c2ccccc2)SC1=S)Nc1cccnc1	–	–	–	–	–	–
SMILES	PrP 5UTR inh	SSB-PriA inh	BJeLR lethal	PfHsp40 yeast	RecA intein inh	PrPC TRFRET
Fc1cccc(Nc2c3c(nc4ccccc24)CCC3)c1	–	–	–	–	–	–
Cc1ccc(O)c(C2=NNC(c3ccc(Cl)cc3)C2)c1 (stereo not drawn)	–	–	–	?	–	–
COc1ccc(C)c2sc(N(CCCN(C)C)C(=O)c3ccc(S(=O)(=O)N4CCc5ccccc5C4)cc3)nc12	–	47.0!	80.6	–	–	–
CCOc1cc(C2C(C#N)=C(N)Oc3n[nH]c(C)c32)ccc1OCCN1CCOCC1 (stereo not drawn)	–	–	–	–	48.3	–
Cc1cccc(OCc2nc(C#N)c(NCc3ccc4c(c3)OCO4)o2)c1	–	–	–	29	–	–
COc1ccc(CCNc2nnc(Sc3nnnn3-c3ccccc3)s2)cc1OC	–	–	60	–	–	–
O=S(=O)(O)c1cc(O)c(N=Nc2ccc(O)cc2O)c2ccccc12	–	87.2	·	–	·	–
C[C@@H]1N(CCCCCC(=O)O)c2ccc3ccccc3c2C1(C)C	·	–	·	·	·	·
NC(=NOC(=O)c1cccc(C(F)(F)F)c1)c1cnccn1	·	–	·	·	·	·
CCCN1CCCc2cc(CCNS(=O)(=O)CCc3ccccc3)ccc21	·	71.0	·	·	·	·
COc1ccc(CC2(C)OC(c3ccc([N+](=O)[O-])cc3)=NN2C(C)=O)cc1 (stereo not drawn)	–	44.8	–	?	–	–
CNC(=O)c1cc(Cl)c(OC)c(OC)c1	–	–	–	–	–	–
